Results on 26 compounds are retold here after PubChem BioAssay (Tox21).

Experiment [1] can be described thus: A CellTox Green Cytotoxicity Assay to monitor cytotoxicity in HepG2 cells - 8 hour (AID 1224890). Note: nearly all actives have a fitted effect of over 45% in size. Note: potency is the fitted concentration of half-maximal effect. Summed up:
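Continuous culture of HepG2 cells with a membrane-impermeant DNA dye; rising fluorescence marks dead cells. Compound exposure lasted up to 40 h at 37 C, with reads every 8 h from 0 h.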

Experiment [2] is described as follows: qHTS assay to identify small molecule antagonists of the androgen receptor (AR) signaling pathway using the MDA cell line in the presence of 0.5 nM R1881 - cell viability counter screen (AID 1259242). Note: nearly all actives have a fitted effect of over 45% in size. Note: potency is the fitted concentration of half-maximal effect. The method, boiled down: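 Fluorescence from CellTiter-Fluor, which reports protease activity of live cells, was read 30 min after reagent addition to MDA-kb2 cells that had been incubated 16 hr with compound and 0.5 nM R1881.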

Experiment [3] in a line: qHTS assay to identify small molecule HDAC inhibitors (AID 1259364). Note: nearly all actives have a fitted effect of over 45% in size. Note: potency is the fitted concentration of half-maximal effect. Summed up:
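Endogenous HDAC class I/II activity was measured in wild-type HCT-116 cells by HDAC-Glo luminescence after 2 h compound treatment.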

Experiment [4] in a line: qHTS assay to identify small molecule HDAC inhibitors - cell viability counter screen (AID 1259365). Note: series mostly up to about 92 µM; nearly all actives have a fitted effect of over 50% in size. Summed up: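 CellTiter-Glo luminescence (30 min, room temperature) reported viability after a 2 h compound exposure at 37 C. Cells: wild-type HCT-116, 1,500 per well, seeded the night before.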
Experiment [5] in a line: qHTS assay to identify small molecule agonists of the sonic hedgehog signaling (Shh) pathway - cell viability counter screen (AID 1259366). Note: nearly all actives have a fitted effect of over 50% in size. Note: potency is the fitted concentration of half-maximal effect. Summed up:
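Cytotoxicity counter screen: CellTiter-Fluor reagent added after 23 h compound exposure, then 1 h at 37C and fluorescence read. Cells were 3T3 Gli1-Luc, seeded 2,000 per well and dosed 4 h post-plating.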

A short description of experiment [6]: qHTS assay to identify small molecule antagonists of the estrogen receptor alpha (ER-alpha) signaling pathway using the BG1 cell line in the presence of 0.1 nM 17-beta-estradiol - cell viability counter screen (AID 1259241). Note: nearly all actives have a fitted effect of over 40% in size. Note: potency is the fitted concentration of half-maximal effect. Summed up: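 Cytotoxicity counter-screen: live-cell protease activity measured by fluorescence (30 min reagent step) in the same wells. Cells were VM7Luc4E2 with endogenous ER-alpha and ERE-driven luciferase, treated 22 hr at 37C alongside 0.1 nM 17beta-estradiol final.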

Experiment [7] in a line: qHTS assay to identify small molecule antagonists of the sonic hedgehog signaling (Shh) pathway - cell viability counter screen (AID 1259367). Note: nearly all actives have a fitted effect of over 55% in size. Note: potency is the fitted concentration of half-maximal effect. The method, boiled down: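 After a 4 hr settling period, 3T3 Gli1-Luc cells were treated with DMSO-dissolved chemicals and conditioned medium, kept 24 hr at 37C in 5% CO2, and assayed for viability by CellTiter-Fluor fluorescence following 1 hr reagent incubation.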

Experiment [8] deals with Androgen receptor (Homo sapiens) (UniProt P10275). Description: qHTS assay to identify small molecule antagonists of the androgen receptor (AR) signaling pathway using the MDA cell line in the presence of 0.5 nM R1881 (AID 1259243). Note: nearly all actives have a fitted effect of over 50% in size. Note: potency is the fitted concentration of half-maximal effect. Summed up: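 Inhibition of R1881 (0.5 nM final) induced reporter signal was measured in human MDA-kb2 cells; note the MMTV promoter also responds to GR. Exposure lasted 16 hr at 37C.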

For experiment [9], the target named is Estrogen receptor (Homo sapiens) (UniProt P03372). Description: qHTS assay to identify small molecule antagonists of the estrogen receptor alpha (ER-alpha) signaling pathway using the BG1 cell line in the presence of 0.1 nM 17-beta-estradiol (AID 1259244). Note: nearly all actives have a fitted effect of over 50% in size. Note: potency is the fitted concentration of half-maximal effect. Summed up: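 Quantitative high-throughput screen in VM7Luc4E2 cells: compound plus 0.1 nM E2 (final), 22 h, 37C, 5% CO2; ONE-Glo added, 30 min room temperature, luminescence measured.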

Experiment [10] can be described thus: qHTS assay to identify small molecule phospholipidosis (PLD) inducers (AID 1259344; active = well fitted curve in the direction sought with a large enough effect; an effect the other way counts as inactive or inconclusive). The method, boiled down: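 HepG2 cells grown on collagen I take up LipidTOX Red while exposed to compound for 24 h; after fixation they are imaged at 20x and pit metrics are extracted.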

Each structure is given as a SMILES string. Inconclusive results are not listed. Calls of active or inactive are those of the source. Unless noted, calls come from the whole dose curve; as a rule, active = well fitted curve in the direction sought with a large enough effect in the repeat runs; inconclusive = weak or mixed curves; inactive = no such curve, though single readings can be large; an effect the other way counts as inactive or inconclusive.

Sequence of Estrogen receptor (Homo sapiens) (P03372 whole entry, looked up): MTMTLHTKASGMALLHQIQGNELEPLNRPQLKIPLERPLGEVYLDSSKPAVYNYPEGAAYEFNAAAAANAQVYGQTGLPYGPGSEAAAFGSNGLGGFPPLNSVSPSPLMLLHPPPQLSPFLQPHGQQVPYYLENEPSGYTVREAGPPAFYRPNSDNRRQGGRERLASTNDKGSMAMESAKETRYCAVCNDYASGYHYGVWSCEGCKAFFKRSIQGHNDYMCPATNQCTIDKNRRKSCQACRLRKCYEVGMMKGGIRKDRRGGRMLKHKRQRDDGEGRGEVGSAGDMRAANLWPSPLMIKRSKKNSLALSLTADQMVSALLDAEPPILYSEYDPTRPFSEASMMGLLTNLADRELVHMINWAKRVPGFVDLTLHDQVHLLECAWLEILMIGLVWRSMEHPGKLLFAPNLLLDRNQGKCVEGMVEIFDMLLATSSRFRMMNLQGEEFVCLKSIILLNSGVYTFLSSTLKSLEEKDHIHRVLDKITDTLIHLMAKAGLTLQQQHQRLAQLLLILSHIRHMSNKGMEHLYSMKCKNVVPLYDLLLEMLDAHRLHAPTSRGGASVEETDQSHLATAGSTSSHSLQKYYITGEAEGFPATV
Sequence of Androgen receptor (Homo sapiens) (P10275 whole entry, looked up): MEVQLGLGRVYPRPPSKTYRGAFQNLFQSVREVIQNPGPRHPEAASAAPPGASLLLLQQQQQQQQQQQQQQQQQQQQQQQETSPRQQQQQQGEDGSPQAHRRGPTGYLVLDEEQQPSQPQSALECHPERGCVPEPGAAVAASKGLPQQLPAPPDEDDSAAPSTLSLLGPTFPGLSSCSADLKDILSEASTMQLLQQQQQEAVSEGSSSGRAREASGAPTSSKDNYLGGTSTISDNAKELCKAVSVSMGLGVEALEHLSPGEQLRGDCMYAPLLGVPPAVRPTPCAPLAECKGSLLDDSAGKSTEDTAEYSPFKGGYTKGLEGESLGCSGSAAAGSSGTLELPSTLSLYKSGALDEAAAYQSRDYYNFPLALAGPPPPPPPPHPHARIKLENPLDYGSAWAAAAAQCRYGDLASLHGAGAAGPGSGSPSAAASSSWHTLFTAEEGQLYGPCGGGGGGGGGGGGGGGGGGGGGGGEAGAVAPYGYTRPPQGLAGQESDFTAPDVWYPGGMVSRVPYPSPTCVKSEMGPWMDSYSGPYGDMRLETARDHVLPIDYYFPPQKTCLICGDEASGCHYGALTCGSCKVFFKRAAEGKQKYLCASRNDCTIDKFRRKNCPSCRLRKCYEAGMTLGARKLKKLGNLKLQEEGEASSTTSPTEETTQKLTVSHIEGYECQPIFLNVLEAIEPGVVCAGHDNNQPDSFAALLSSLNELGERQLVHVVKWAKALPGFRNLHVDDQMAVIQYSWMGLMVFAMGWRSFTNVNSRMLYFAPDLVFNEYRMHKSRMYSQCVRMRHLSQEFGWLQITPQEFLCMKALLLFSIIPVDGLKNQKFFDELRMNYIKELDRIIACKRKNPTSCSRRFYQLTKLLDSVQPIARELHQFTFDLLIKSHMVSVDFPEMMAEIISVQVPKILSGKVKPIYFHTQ

With `CC(c1ccc(O)cc1)(c1ccc(O)cc1)c1ccc(O)cc1`, the Potency result in [1], in experiment [2], in experiment [3] and in [4] was “inactive” throughout. Further, in experiment [5], the Potency was 61.1 µM (active).

With `BrCC(Br)C1CCC(Br)C(Br)C1` (centres undefined), the Potency entry in experiment [1], in experiment [2], in experiment [3] and in [4] was “inactive” each time.

Regarding `O=C(O)C(F)(F)C(F)(F)C(F)(F)C(F)(F)C(F)(F)C(F)(F)C(F)(F)C(F)(F)C(F)(F)C(F)(F)F`, the Potency entry in experiment [6], in [2], in [3], in experiment [4], in experiment [5] and in [7] was “inactive” in each case.

On to `O=[N+]([O-])C(Br)(CO)CO`, for which the Potency result in experiment [6], in [2], in experiment [8], in experiment [9], in [3] and in [4] was “inactive” each time. In experiment [10], the outcome was inactive. The results for the Potency in experiment [5] and in [7] were 48.6 µM (active) and 61.1 µM (active), respectively.

As for `CC1(C)CCC(Cc2ccc(Cl)cc2)C1(O)Cn1cncn1` (centres undefined), the Potency result in experiment [2], in experiment [3], in [4], in [5] and in experiment [7] was “inactive” each time. For the same compound, the Potency in experiment [9] was 61.1 µM (active).

On to `COc1nn(C(=O)NS(=O)(=O)c2ccccc2OC(F)(F)F)c(=O)n1C`, for which the Potency in experiment [1] is 39.9 µM (active). Moreover, the Potency result in [2], in experiment [3], in experiment [4] and in [7] was “inactive” throughout.

As to `CC(C)(C)c1cc([N+](=O)[O-])cc([N+](=O)[O-])c1O`, the Potency was 13.6 µM (active) in [6], 12.2 µM (active) in experiment [2], 21.6 µM (active) in [5] and 24.3 µM (active) in experiment [7]. Moreover, the Potency entry in experiment [4] was “inactive”.

As to `NC(=O)CI`, the Potency result in experiment [6], in experiment [2], in experiment [9], in experiment [4], in [5] and in [7] was “inactive” throughout. In experiment [3], the Potency was 54.9 µM (active).

Turning to `O=S1OC[C@@H]2[C@H](CO1)[C@]1(Cl)C(Cl)=C(Cl)[C@@]2(Cl)C1(Cl)Cl` (some centres undefined), the Potency entry in [2], in [9], in experiment [3], in experiment [4] and in experiment [5] was “inactive” in each case. The Potency in experiment [8] is 48.6 µM (active).

Take `CCc1ccc(C(=O)NN(C(=O)c2cc(C)cc(C)c2)C(C)(C)C)cc1`: the Potency entry in experiment [1], in [2], in experiment [3] and in [4] was “inactive” each time. The Potency in experiment [5] was 2.17 µM (active); in experiment [7], 2.43 µM (active).

With `[O-][Cl+]O`, the Potency result in experiment [1], in experiment [2], in experiment [3], in experiment [4] and in [5] was “inactive” in each case.

Take `[CH3][Sn]([CH3])([Cl])[Cl]`: the Potency result in experiment [1], in [2], in [3], in experiment [4] and in experiment [5] was “inactive” in each case.

Take `CC(=O)c1cc2c(cc1C)C(C)(C)C(C)CC2(C)C` (centres undefined): the Potency entry in experiment [6], in experiment [2], in experiment [3], in [4] and in experiment [7] was “inactive” in each case.

Turning to `CCCCC(O)(Cn1cncn1)c1ccc(Cl)cc1Cl` (centres undefined), the Potency entry in experiment [2], in experiment [3] and in experiment [4] was “inactive” throughout. The figures for the Potency in [8] and in experiment [9] were 54.4 µM (active) and 61.1 µM (active), respectively.

For `O=C(Nc1ccccc1)Nc1cnns1`, the Potency result in [1], in experiment [2], in experiment [4], in experiment [5] and in [7] was “inactive” in each case. The Potency in experiment [3] was 30.6 µM (active).

In the case of `O=C(O)CC(Cl)C(=O)O` (centres undefined), the Potency result in experiment [1], in experiment [2], in [3], in experiment [4], in experiment [5] and in experiment [7] was “inactive” throughout.

`CS/C(C)=N/OC(=O)N(C)SN(C)C(=O)O/N=C(\C)SC`: the Potency entry in experiment [6], in [8], in experiment [9], in [3], in experiment [4] and in experiment [7] was “inactive” throughout. Moreover, in experiment [5], the Potency is 54.5 µM (active).

Consider `CC1CC(CC2CCC(N)C(C)C2)CCC1N` (centres undefined), for which the Potency result in [1], in experiment [8], in experiment [9], in experiment [3] and in experiment [4] was “inactive” in each case.

As for `CCC(C)(NC(=O)c1cc(Cl)c(C)c(Cl)c1)C(=O)CCl` (centres undefined), the Potency result in experiment [1], in experiment [9], in experiment [3] and in experiment [4] was “inactive” each time. Also, the Potency was 43.5 µM (active) in [5] and 21.8 µM (active) in experiment [7].

As for `CN(C)c1ccc(N(C)C)cc1`, the Potency entry in experiment [1], in [2], in experiment [4] and in experiment [7] was “inactive” each time. In experiment [9], the Potency was 30.7 µM (active).

Consider `C=CC(=O)OC(C)(C)C`, for which the Potency entry in experiment [1], in experiment [2], in experiment [3], in experiment [4], in experiment [5] and in [7] was “inactive” each time.

In the case of `CC(C)(Cl)[N+](=O)[O-]`, the Potency result in experiment [1], in experiment [2], in experiment [3], in experiment [4], in [5] and in experiment [7] was “inactive” throughout.

For the compound `COP(=S)(OC)Oc1ccc([N+](=O)[O-])cc1Cl`, the Potency result in experiment [1], in experiment [9] and in experiment [4] was “inactive” each time. In addition, in experiment [8], the Potency was 6.86 µM (active).

As for `C=CC[C@]1(O)CC[C@H]2[C@@H]3CCC4=CC(=O)CCC4=C3C=C[C@@]21C`, the Potency entry in experiment [1], in experiment [3] and in [4] was “inactive” throughout. In addition, in experiment [9], the Potency was 13.3 µM (active).

On to `O=C(Nc1ccccc1)Nc1ccnc(Cl)c1`, for which the Potency entry in [1] and in experiment [4] was “inactive” in each case. In addition, the values for the Potency in experiment [8], in [9] and in experiment [3] were 43.3 µM (active), 24.3 µM (active) and 4.33 µM (active), respectively.

Consider `CCOP(O)OCC`, for which the Potency entry in experiment [1], in experiment [2], in [3], in experiment [4] and in experiment [7] was “inactive” each time.
